# From PubChem BioAssay (EPA / NIEHS)
# Values joined by “and” are separate entries in the source; they are usually repeats but may differ in a detail not shown here. Equal values may be shown once. More than one record can exist for a structure, and the calls need not agree. Active and inactive are the calls of the source. The calls were made as follows: active = hit-call score of the fitted dose curve at least 0.9, where 1 is the maximum; inactive = score below 0.9.
# Read-out: Monokine induced gamma interferon (MIG), CXCL9 (gene 4283)
# Test: BSK_hDFCGF_MIG: BioMAP Diversity Plus: hDFCGF Assay for Monokine induced gamma interferon (MIG) Biomarker Activity (AID 2283063)
# Settings: primary human foreskin fibroblasts; actives raise or lower the signal
# How it was run: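 Chemicals were added to primary human foreskin fibroblast cultures, which were sampled 24 h later. MIG levels were then quantified by ELISA and responses fitted in both directions relative to DMSO.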
Compound,outcome,AC50
O=S(=O)(OCC(F)(F)F)C(F)(F)C(F)(F)C(F)(F)C(F)(F)F,inactive,–
C=CC(=O)OCC(F)(F)C(F)(F)C(F)(F)C(F)(F)C(F)(F)C(F)(F)C(F)(F)C(F)F,–,26.9 µM (active) and 30 µM (active)
NS(=O)(=O)C(F)(F)C(F)(F)C(F)(F)C(F)(F)C(F)(F)C(F)(F)F,inactive,–
CC(C)CCCC(C)CCO (stereo not given),inactive,–
CCN(CC)c1ccc(C=O)cc1,inactive,–
O=C=Nc1cccc2c(N=C=O)cccc12,inactive,–
C=CC(=O)OCCC(F)(F)C(F)(F)C(F)(F)C(F)(F)F,–,25.3 µM (active) and 30.9 µM (active)
OCCCCC(F)(F)C(F)(F)C(F)(F)C(F)(F)F,inactive,–
O=C(O)CCC(F)(F)C(F)(F)C(F)(F)C(F)(F)C(F)(F)C(F)(F)C(F)(F)F,inactive,–
CCN(CC)c1ccc(N=Nc2ccccc2)cc1,inactive,–
O=S(=O)(Cl)C(F)(F)C(F)(F)C(F)(F)C(F)(F)C(F)(F)C(F)(F)C(F)(F)C(F)(F)F,inactive,–
O=C(Cl)C(F)(F)C(F)(F)C(F)(F)C(F)(F)C(F)(F)C(F)(F)F,inactive,–
Cc1cc(O)c(C(C)(C)C)cc1C(C)(C)C,–,9.12 µM (active)
FC(F)(F)C(F)(F)C(F)(F)CC1CO1 (stereo not given),inactive,6.18 µM (active)
O=C(O)C(F)(F)C(F)(F)C(F)(F)C(=O)O,inactive,–
Cc1cnccn1,inactive,–
CN(C(=O)C(F)(F)C(F)(F)C(F)(F)F)[Si](C)(C)C,inactive,–

Compound,outcome,AC50
Brc1nc2ccccc2s1,inactive,–
CCN(CC)c1ccc2c(c1)Oc1cc(N(CC)CC)ccc1C21OC(=O)c2ccccc21,inactive,–
NC(O)(C(F)(F)F)C(F)(F)F,inactive,–
O=C(O)C(F)(F)OC(F)(F)C(F)(F)OC(F)(F)C(F)(F)OC(F)(F)F,inactive,–
O=C(O)C(F)(F)C(F)(F)C(F)(F)C(F)(F)C(F)(F)C(F)(F)C(F)F,inactive,–
NC(=O)C(F)(F)C(F)(F)C(F)(F)C(F)F,inactive,–
OC(O)C(F)(F)C(F)(F)F,inactive,–
COC(F)(C(F)F)C(F)(F)F (stereo not given),inactive,–
Cc1ccc(O)c(-n2nc3ccccc3n2)c1,inactive,–
CCN=C1C=CC(=C(c2ccc(N(CC)CC)cc2)c2ccc(N(CC)CC)cc2)c2ccccc21,–,1.73 µM (active) and 1.47 µM (active)
NC(=O)C(F)(F)C(F)(F)C(F)(F)C(F)(F)C(F)(F)C(F)(F)C(F)(F)F,inactive,–
FC(F)(F)C(F)(F)C(F)(F)C(F)(F)C(F)(F)C(F)(F)C(F)(F)CCI,inactive,3.33 µM (active)
Cc1ccc(S(=O)(=O)C(I)I)cc1,–,2.68 µM (active)
OCCCC(F)(F)C(F)(F)C(F)(F)C(F)(F)C(F)(F)C(F)(F)C(F)(F)C(F)(F)F,–,12.5 µM (active) and 12 µM (active)
NC(=O)C(F)(F)C(F)(F)C(F)(F)C(F)(F)C(N)=O,inactive,–
O=C(O)CCC(F)(F)C(F)(F)C(F)(F)F,inactive,–
